# NPSR antagonist: qHTS Assay for Antagonists of the Neuropeptide S Receptor: cAMP Signal Transduction. Q6W5P4. Potency, µM (series often up to 38.3 µM), without a hit: at the highest dose activity change, negative = inhibition, most hits filed as inhibitors. CHO-NPSR cells, cAMP TR-FRET, antagonist mode. 1% of 220,000 active; also: potency is read from the fitted curve at half-maximal effect; nearly all actives have a fitted effect of over 50% in size
# Target sequence (Q6W5P4 whole entry, looked up): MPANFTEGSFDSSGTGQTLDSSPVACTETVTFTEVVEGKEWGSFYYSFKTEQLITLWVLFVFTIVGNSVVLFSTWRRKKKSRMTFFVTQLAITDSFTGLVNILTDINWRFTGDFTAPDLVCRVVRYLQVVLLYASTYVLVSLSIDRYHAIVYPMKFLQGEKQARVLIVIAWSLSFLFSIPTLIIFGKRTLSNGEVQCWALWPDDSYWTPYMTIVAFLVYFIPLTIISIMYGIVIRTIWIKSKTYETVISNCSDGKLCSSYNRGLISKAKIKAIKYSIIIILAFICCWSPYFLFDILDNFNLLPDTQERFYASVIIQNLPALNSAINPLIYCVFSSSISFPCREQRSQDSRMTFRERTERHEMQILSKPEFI
# IMPase inh: qHTS Assay for Identifying the Cell-Membrane Permeable IMPase Inhibitors; Inositol monophosphatase 1 (Rattus norvegicus), P97697; CHO-M1 cells, IP1 accumulation, HTRF TR-FRET ratio; inhibition (IP1 accumulation), % at 46.1 µM; 120,000 tested, under 10 active; AID 901, 2007; active = well fitted curve in the direction sought with a large enough effect in the signal ratio, not every such curve was filed as active; inconclusive = small, poorly fitted or top-dose-only effect, or a change in a side signal; inactive = no such curve, though single readings can be large or run the other way; the % refers to the signal ratio;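 also: cells stimulated with carbachol in lithium chloride buffer; plate controls were DMSO basal wells for no effect and reference inhibitor wells for full effect; higher means more IMPase inhibition seen as more IP1 and lower FRET ratio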
#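 Measured: the HTRF emission ratio (665/620 nm) plus the 620 nm donor channel, each fitted to the Hill equation to give AC50. Cells were CHO-M1 given compounds up to 46 uM and a 30 min carbachol stimulation at 37C.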
# 12-hLO inh: qHTS Assay for Inhibitors of 12-hLO (12-human lipoxygenase); Polyunsaturated fatty acid lipoxygenase ALOX12 (Homo sapiens), P18054; purified 12-hLO, xylenol orange hydroperoxide absorbance; AID 1452, 2008; 0.12% of 150,000 active; Potency, µM (titrated, usually from 57.1 µM), inactives show at the highest dose activity change, negative = inhibition, hits mostly inhibitors; also: potency is read from the fitted curve at half-maximal effect; nearly all actives have a fitted effect of over 55% in size
#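 Hydroperoxide output read as Fe(III)-xylenol orange absorbance, 573-to-405 nm ratio, after 30 min reaction with 40 uM arachidonic acid. Enzyme: 150 nM purified human 12hLO, 15 min compound preincubation; 25 mM Hepes pH 7.0, room temperature.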
# HPGD inh: qHTS Assay for Inhibitors of HPGD (15-Hydroxyprostaglandin Dehydrogenase). 15-hydroxyprostaglandin dehydrogenase [NAD(+)] (Homo sapiens), P15428. purified HPGD, NADH fluorescence kinetic, PGE2 substrate. Potency, µM, for the others: at the top dose activity change, negative = inhibition, actives largely listed as inhibitors. 4.3% of 150,000 active; active = well fitted inhibition curve with a large enough effect, not every such curve was filed as active; inconclusive = small, poorly fitted or top-dose-only effect, or another doubt; inactive = no such curve, though single readings can be large or run the other way; also: potency is read from the fitted curve at half-maximal effect
# Target sequence (P15428 whole entry, looked up): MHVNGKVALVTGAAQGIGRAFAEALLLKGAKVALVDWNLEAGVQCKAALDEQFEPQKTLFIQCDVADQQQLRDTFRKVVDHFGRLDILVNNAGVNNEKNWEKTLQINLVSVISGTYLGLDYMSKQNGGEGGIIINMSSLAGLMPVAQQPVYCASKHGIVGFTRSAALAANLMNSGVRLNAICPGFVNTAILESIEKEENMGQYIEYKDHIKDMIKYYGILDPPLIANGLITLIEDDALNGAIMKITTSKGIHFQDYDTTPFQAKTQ
#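 NADH formation kinetics: reaction with 30 uM PGE2 and 1 mM NAD+ (final), 20 nM enzyme, Tris-HCl pH 8 with Tween 20, after 15 min compound preincubation at room temperature. Fluorescence change, last versus first of five reads.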
# IMPase Li inh: qHTS Assay for Identifying the Cell-Membrane Permeable IMPase Inhibitors: Potentiation with Lithium. CHO-M1 cells, IP1 TR-FRET (IP-One), carbachol + lithium. Potency, µM (series often up to 59.4 µM), for the others: at the top dose activity, negative = IMPase inhibition, actives largely listed as inhibitors. AID 1457, 2008. 0.35% of 210,000 active;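 also: IP1 builds up when IMPase is blocked and the TR-FRET signal falls; potency is read from the fitted curve at half-maximal effect; plate controls were basal vehicle for no effect and high inhibitor control for full effect; nearly all actives have a fitted effect of over 50% in size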
#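 CHO-M1, 2000 cells/well, 16–30 h culture; cpd + low Li+, 30 min 37C; lysis with d2-IP1/Eu-anti-IP1 Ab, 10 min RT; TR-FRET 665/620 ratio and 620 channel; AC50 via Hill.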
# ALDH1A1 inh: qHTS Assay for Inhibitors of Aldehyde Dehydrogenase 1 (ALDH1A1). Aldehyde dehydrogenase 1A1 (Homo sapiens), P00352. Purified ALDH1A1, NADH fluorescence, propionaldehyde substrate. Potency, µM (highest dose often 75.3 µM), inactives show at the highest dose activity, negative = inhibition, usual class: inhibitors. 7.3% of 220,000 active. AID 1030, 2008; active = well fitted inhibition curve with a large enough effect, not every such curve was filed as active; inconclusive = small, poorly fitted or top-dose-only effect, or another doubt; inactive = no such curve, though single readings can be large or run the other way;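 also: potency is read from the fitted curve at half-maximal effect; plate controls were no enzyme wells and a reference inhibitor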
# An asterisk follows results filed as active; ? = inconclusive; . = not tested or not shown; [ ] = dose if it differs, or a comment. In the library only some 8.9% were active in any assay of this set; here they are far more common. Unless noted, calls follow the shape of the dose curve; as a rule, active = well fitted curve in the direction sought with a large enough effect; inconclusive = small, poorly fitted or top-dose-only effect, or another doubt; inactive = no such curve, though single readings can be large; an effect the other way counts as inactive or inconclusive. Unless noted, % is scaled to controls: 0 for no effect and ±100 for the full control effect.
SMILES,NPSR antagonist,IMPase inh,12-hLO inh,HPGD inh,IMPase Li inh,ALDH1A1 inh
COCCCn1c2nc3ccccc3nc2c2c(=O)n(Cc3ccc(Cl)cc3)cnc21,-7.6%[46.1 µM],-2.2,-0.4%,-27.0%,-7.5%[38.3 µM],?
O=C1NC2(CCCc3ccccc32)C(=O)N1Cc1nnc(-c2ccccc2Br)o1 (stereo not drawn),-23.7%[46.1 µM],3.3,-7.1%,-27.6%,-7.4%[38.3 µM],?
O=C(COC(=O)c1ccc(Cl)cc1O)NCCN1C(=O)CSC1=O,8.8%,.,.,.,.,.
Cc1ccccc1N1C(=O)C(Cc2ccc(F)cc2)S/C1=C(\C#N)C(N)=O (stereo not drawn),5.7%[7.67 µM],.,.,.,.,.
CC(=O)c1ccc(NC(=O)C(C)OC(=O)COc2ccc(C#N)cc2)cc1 (stereo not drawn),2.8%[46.1 µM],-3.7,0.0%,.,.,-0.2%
CCn1c(SCC(=O)Nc2ccc(C(C)=O)cc2)nc2ccccc21,-19.2%[46.1 µM],25.5,0.0%,-23.0%,25.6%[38.3 µM],-2.5%
CCOC(=O)CNS(=O)(=O)c1cc(-c2n[nH]c(=O)c3ccccc23)ccc1C,?,-3.5,-6.0%,3.55µM*,6.3%[38.3 µM],14.1µM*
CCCSC1=C(C#N)C(c2ccccc2C)CC(=O)N1 (stereo not drawn),9.5%[46.1 µM],-0.9,4.2%,?,-9.4%[38.3 µM],?
COc1ccc(-c2nnc(SC)n2C)cc1,0.5%[46.1 µM],7.0[9.22 µM],-3.1%,-12.0%,-12.1%[38.3 µM],10.6%
Cc1onc(-c2c(F)cccc2Cl)c1C(=O)OCC(=O)NC(c1ccccc1)c1ccccc1,?,10.2,6.7%,-14.3%,29.2%[38.3 µM],?
C/C(=N\Nc1ccc(Cl)cc1)c1c(O)cc(C)oc1=O,-14.4%,.,.,.,-1.5%,7.94µM*
COc1cc(/C=N/NC(=O)COc2cccc(F)c2)ccc1OS(=O)(=O)c1ccc(C)cc1,-9.4%,.,-3.6%,-22.4%,7.1%,8.91µM*
Cc1nc2ccc(NC(=O)Cc3ccccc3F)cc2s1,-1.0%,.,.,.,-11.0%,3.3%
CC[n+]1c(/C=C/C=C/N(C(C)=O)c2ccccc2)sc2ccccc21,-19.6%[46.1 µM],1.7,?,-26.4%,46.7%[38.3 µM],3.55µM*
C=CCn1c(O)c(N=NC(=S)Nc2cccc(C)c2)c2ccccc21,-11.9%,.,?,-28.8%,-16.1%,-5.9%
CC(C)CC(=O)NC1(C(F)(F)F)NC(=O)N(c2ccccc2)C1=O (stereo not drawn),5.8%,.,.,.,1.7%,8.9%
O=C(COc1ccccc1-c1ccccc1)N/N=C/c1cccnc1,-8.3%,.,.,.,-3.5%,-1.5%
O=C(c1ccc(Cl)cc1)C1CCCN(Cc2cccn2-c2ccccn2)C1 (stereo not drawn),47.1%,.,.,.,18.3%,9.5%
O=C1NCCN(Cc2ccc(Cl)c(F)c2)C1CC(=O)N1CCCCO1 (stereo not drawn),-17.4%,.,.,.,0.3%,25.1µM*
O=C(NC1CCCC1)C1CCCN(S(=O)(=O)c2ccc(-n3cnnn3)cc2)C1 (stereo not drawn),-1.4%[46.1 µM],4.1,3.7%,-7.0%,-9.0%[38.3 µM],4.6%
O=C1/C(=C/c2cccnc2)SC(=S)N1Cc1ccco1,.,.,-1.7%[11.4 µM],-14.2%,3.6%,2.24µM*
CCN(CC)c1ccc(NC(=O)COc2ccccc2C#N)cc1S(=O)(=O)Nc1ccccc1OC,8.0%,.,15.6%,3.55µM*,-5.0%,-8.9%
CON1C(=O)C(=O)N(OC)C2CCCCC21 (stereo not drawn),-1.7%[46.1 µM],6.3,6.2%,-4.0%,-4.1%[38.3 µM],16.9%
CCOC(=O)/C(=C\c1cccnc1)C(=O)c1cc(C(C)=O)c(Nc2ccccc2)s1,3.16µM*,10.1,-13.9%,20µM*,42.6%[38.3 µM],?
Cc1ccc(C(=O)O/N=C\c2ccc(N3CCOCC3)c([N+](=O)[O-])c2)cc1,-5.2%[46.1 µM],-0.2,4.4%,-23.4%,15.5%[38.3 µM],2.24µM*
SMILES,NPSR antagonist,IMPase inh,12-hLO inh,HPGD inh,IMPase Li inh,ALDH1A1 inh
Cc1cccc(CNc2nc(-c3ccc(C(=O)N(C)C)cc3)nc3ccccc23)c1,.,.,-1.3%,25.1µM*,13.8%,-7.6%
O=C(OCC(=O)N1CCN(S(=O)(=O)c2ccccc2)CC1)c1ccc([N+](=O)[O-])o1,1.8%,.,.,.,5.9%,20µM*
O=C(Nc1ccc(Cc2ccncc2)cc1)C1CCC(N2C(=O)C3CC=CCC3C2=O)CC1 (stereo not drawn),0.5%[46.1 µM],-3.4,-3.1%,7.7%,28.7%[38.3 µM],-7.0%
CCCn1c(C)cc(C(=O)COc2ncnc3sccc23)c1C,-13.7%[46.1 µM],0.4,-5.4%,-15.1%,4.8%[38.3 µM],-2.1%
Brc1ccccc1-c1nnc(COc2cccc3cccnc23)o1,-21.3%[46.1 µM],12.0,-3.9%,?,35.3%[38.3 µM],?
CC(C)(C)N=C1NN=C(c2cc3ccccc3o2)CS1,?,-4.9,-5.6%,.,.,22.4µM*
Cc1cccc(NC(=O)Cn2c(C)c(C#N)c3ccccc32)c1C,0.6%[46.1 µM],-3.7,-5.1%,-3.3%,-6.3%[38.3 µM],9.6%
Cc1ccc(NC(=O)NC2=NN(c3ccccc3)C(=O)/C2=C2/CCCN2C)cc1,-10.6%,.,.,.,43.4%,7.08µM*
O=C(C(=S)N1CCOCC1)c1c[nH]c2ccccc12,9.8%,.,.,.,-1.4%,3.16µM*
COc1cc(-c2nnc(COc3ccc4cc(Br)ccc4c3)o2)cc(OC)c1OC,25.4%[46.1 µM],?,-4.3%,-24.9%,14.1µM*,0.9%
COC(=O)c1ccc(C(=O)Nc2ccc(-c3nc4cc(NC(=O)c5ccc(C(=O)OC)cc5)ccc4o3)cc2)cc1,.,-2.6,.,.,.,.
Cc1c(N=NC2=C(O)CC(C)(C)CC2=O)c(=O)n(-c2ccccc2)n1C,-14.2%,.,.,.,12.7%,10µM*
Cc1cc(F)ccc1NC(=O)c1ccc(NS(=O)(=O)c2cc(C(C)(C)C)ccc2C)cc1,-26.2%,.,2.3%,-11.4%,-3.0%,2.51µM*
C(=N\Nc1ncnc2sc3c(c12)CCC3)/c1cccs1,-13.2%[46.1 µM],8.7,0.3%,-21.2%,18.6%[38.3 µM],8.0%
C=CCN(c1ccc(C(=O)N2CCCC2)cc1)S(C)(=O)=O,3.7%[46.1 µM],0.6,3.6%,20µM*,16.1%[38.3 µM],-7.9%

# Assay outcomes: PubChem, National Center for Advancing Translational Sciences (NCATS)
